Experimental data taken from PubChem BioAssay (Tox21).
Records with an inconclusive call do not appear. Active and inactive are the calls of the source. Calls come from the whole dose curve; as a rule, active = well fitted activation curve with a large enough effect in the signal ratio in the repeat runs (not every such curve was filed as active); inconclusive = weak or mixed curves, or effect the other way; inactive = flat fitted curve, though single readings scatter; the % refers to the signal ratio.

Biological target: Bile acid receptor (Homo sapiens) (UniProt Q96RI1)
Assay: qHTS assay to identify small molecule agonists of the farnesoid-X-receptor (FXR) signaling pathway (AID 743220)
Settings: HEK293T FXR-UAS-bla, beta-lactamase FRET ratio, 16 h; series mostly up to 62.6 µM; activation: at the top concentration
Text: National Center for Advancing Translational Sciences [NCATS]
NIH Chemical Genomics Center [NCGC]
U.S. Environmental Protection Agency [EPA]
National Institutes of Environmental Health Sciences [NIEHS]
National Toxicology Program [NTP]
U.S. Food and Drug Administration [FDA]
The farnesoid-X-receptor (FXR), a nuclear hormone receptor, is highly expressed in liver, intestine, kidney and adrenal cortex. Natural ligands of FXR are the bile acids (Cholic acid, Chenodeoxy cholic acid etc). FXR is an important regulator of diverse metabolic pathways, including the bile acid homeostasis, lipid and glucose metabolisms. FXR regulates the expression of target genes by binding either as a monomer or as a heterodimer with the retinoid X receptor (RXR). Numerous studies have reported that FXR exerts protective function during cholestasis, diabetes, liver regeneration, and cancer. To identify compounds that activate FXR signaling, GeneBLAzer FXR-UAS-bla HEK 293T cell line (Invitrogen, Carlsbad, CA) containing a beta-lactamase reporter gene under the control of a UAS response element was used to screen the Tox21 10K compound library.
Tox21 Assay Protocol Summary:
FXR-bla cells were dispensed at 5000 cells/5uL/well in 1536-well black wall/clear bottom plates using a Multidrop Combi (Thermo Fisher Scientific, Waltham, MA) dispenser. After the assay plates were incubated at 37C and 5% CO2 for 5 h, 23 nL of compounds dissolved in DMSO, positive controls or DMSO only was transferred to the assay plate by a Pintool station (Kalypsys, San Diego, CA). The assay plates were incubated at 37C for 16 h. After 1 uL of LiveBLAzerTM B/G FRET substrate was added using a Bioraptr Flying Reagent Dispenser (FRD) workstation (Beckman Coulter, Indianapolis, IN), the plates were incubated at room temperature for 2 h, and fluorescence intensity was measured by an Envision plate reader (PerkinElmer, Shelton, CT).
% is set by controls: 0 for no effect and ±100 for the full control effect.

Chain of Bile acid receptor (Homo sapiens) (Q96RI1 whole entry, looked up): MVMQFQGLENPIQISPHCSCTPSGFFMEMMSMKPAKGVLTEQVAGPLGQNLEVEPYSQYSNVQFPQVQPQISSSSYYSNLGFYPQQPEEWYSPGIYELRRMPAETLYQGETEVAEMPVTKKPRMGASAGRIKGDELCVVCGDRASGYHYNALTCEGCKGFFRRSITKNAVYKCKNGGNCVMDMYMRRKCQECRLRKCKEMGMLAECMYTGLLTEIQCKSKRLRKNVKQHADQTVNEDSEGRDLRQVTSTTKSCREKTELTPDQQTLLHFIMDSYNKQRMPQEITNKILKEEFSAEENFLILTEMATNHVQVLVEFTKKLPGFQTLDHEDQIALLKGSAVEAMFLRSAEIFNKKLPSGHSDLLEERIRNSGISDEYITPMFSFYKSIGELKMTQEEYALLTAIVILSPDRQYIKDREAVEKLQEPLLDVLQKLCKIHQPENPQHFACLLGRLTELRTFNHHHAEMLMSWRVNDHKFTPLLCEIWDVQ

Question: For `COCc1cnc(C2=NC(C)(C(C)C)C(=O)N2)c(C(=O)O)c1` (stereo not given), which “activation” value is on record?
Answer: Its value is -0.358% (inactive).

Question: How did the “activation” value turn out when `O=C(O)COc1cc(Cl)c(Cl)cc1Cl` was run?
Answer: The value was -1.95% (inactive).

Question: With `O=C(O)C(F)(F)C(F)(F)C(F)(F)C(F)(F)C(F)(F)C(F)(F)C(F)(F)C(F)(F)F` as the molecule, how does the “activation” value read?
Answer: Its value is 5.37% (inactive).

Question: How did the “activation” value turn out when `Oc1cccc(Cl)c1` was run?
Answer: The value was 0.69% (inactive).

Question: `CCCSP(=S)(OCC)Oc1ccc(SC)cc1` (stereo not given) was tested. Which “activation” value did it give?
Answer: The value was 3.68% (inactive).

Question: For `CC(C)CCCCCCCOC(=O)c1ccccc1C(=O)OCCCCCCCC(C)C`, which “activation” value is on record?
Answer: Its value is 1.74% (inactive).

Question: How did the “activation” value turn out when `COc1ccc(C(=O)c2c(C)n(CCN3CCOCC3)c3ccccc23)cc1` was run?
Answer: The value was 0.622% (inactive).

Question: How did the “activation” value turn out when `O=C(NCNC(=O)NC1C(=O)NC(=O)N1CO)NC1C(=O)NC(=O)N1CO` (stereo not given) was run?
Answer: The value was 2.52% (inactive).

Question: `C#CC(O)(C=CCl)CC` (stereo not given) was tested. Which “activation” value did it give?
Answer: Its value is 0.735% (inactive).

Question: Which “activation” value does the source give for `C=CCOCC1CO1` (stereo not given) here?
Answer: Its value is -0.617% (inactive).

Question: How did the “activation” value turn out when `C=CC(=O)OCC` was run?
Answer: The value was -0.0799% [at 81.1 µM] (inactive).

Question: For `CCCC[N+]1(C)[C@@H]2CC(OC(=O)[C@H](CO)c3ccccc3)C[C@H]1[C@@H]1O[C@@H]12` (stereo not given in full), which “activation” value is on record?
Answer: The value was 1.25% (inactive).

Question: With `SCc1ccccc1` as the molecule, how does the “activation” value read?
Answer: The value was -0.171% [at 81.1 µM] (inactive).

Question: For `CCOP(=S)(S)OCC`, which “activation” value is on record?
Answer: The value was -0.189% [at 81.1 µM] (inactive).

Question: `OCC1CO1` (stereo not given) was tested. Which outcome did it give?
Answer: Its outcome is “inactive”.

Question: For `CCC1(CCC(C)C)C(=O)NC(=O)NC1=O`, which “activation” value is on record?
Answer: The value was -0.522% [at 81.1 µM] (inactive).

Question: For `CC(C)(C#N)C(C)(C)C#N`, which “activation” value is on record?
Answer: The value was -0.978% [at 81.1 µM] (inactive).

Question: With `O=C1c2ccccc2C(=O)N1SC(Cl)(Cl)Cl` as the molecule, how does the “activation” value read?
Answer: The value was -0.708% (inactive).

Question: `COc1ccc(C(O)(c2cncnc2)C2CC2)cc1` (stereo not given) was tested. Which “activation” value did it give?
Answer: The value was -1.01% (inactive).

Question: How did the outcome turn out when `Cc1ccc(N)c(C)c1` was run?
Answer: Its outcome is “inactive”.

Question: Which “activation” value does the source give for `CC(C)(C)CC(C)(C)c1ccc(O)cc1` here?
Answer: The value was -0.482% (inactive).

Question: For `C=CCc1ccccc1O`, which “activation” value is on record?
Answer: Its value is 2.04% (inactive).

Question: How did the outcome turn out when `CCCN(CCOc1c(Cl)cc(Cl)cc1Cl)C(=O)n1ccnc1` was run?
Answer: Its outcome is “inactive”.

Question: `CCOP(=O)(O)C(N)=O` was tested. Which “activation” value did it give?
Answer: Its value is 0.976% (inactive).

Question: Which “activation” value does the source give for `CCCCCCCCCCCCN(C)C` here?
Answer: Its value is -0.0063% (inactive).

Question: With `c1ccc2c(c1)sc1ccccc12` as the molecule, how does the outcome read?
Answer: Its outcome is “inactive”.

Question: `CON(C)C(=O)Nc1ccc(Cl)cc1` was tested. Which “activation” value did it give?
Answer: Its value is 0.806% (inactive).

Question: How did the “activation” value turn out when `O=C(Cc1ccccc1)c1ccccc1` was run?
Answer: Its value is -0.627% (inactive).

Question: How did the “activation” value turn out when `COC1CC(=C(c2cccs2)c2cccs2)C[N+](C)(C)C1` (stereo not given) was run?
Answer: Its value is -1.61% (inactive).

Question: Which “activation” value does the source give for `ClCc1ccccc1Cl` here?
Answer: The value was 0.178% [at 81.1 µM] (inactive).

Question: For `CCN(C(C)=O)c1cccc(-c2ccnc3c(C#N)cnn23)c1`, which “activation” value is on record?
Answer: Its value is -2.44% (inactive).

Question: For `O=C(O)c1cc(I)cc(I)c1I`, which “activation” value is on record?
Answer: The value was -1.02% [at 81.1 µM] (inactive).

Question: `CN[C@@H](C)[C@H](O)c1ccccc1` was tested. Which “activation” value did it give?
Answer: Its value is 2.07% (inactive).

Question: With `NNCCO` as the molecule, how does the “activation” value read?
Answer: The value was 0.765% (inactive).

Question: How did the “activation” value turn out when `OCCSSCCO` was run?
Answer: Its value is -0.738% (inactive).

Question: For `CC(C)(C)NCC(O)c1ccccc1Cl` (stereo not given), which “activation” value is on record?
Answer: The value was -2.16% (inactive).

Question: How did the “activation” value turn out when `C[N+]1(CCC(C(N)=O)(c2ccccc2)c2ccccc2)CCCCC1` was run?
Answer: The value was 6.51% (inactive).

Question: `CC1(C)CC(=O)CC(C)(C)N1[O]` was tested. Which “activation” value did it give?
Answer: Its value is 3.5% (inactive).

Question: For `CC[N+]1(CCOC(=O)C(O)(c2ccccc2)c2ccccc2)CCCCC1`, which “activation” value is on record?
Answer: Its value is 4.57% (inactive).

Question: `O=[N+]([O-])/C=C/c1ccccc1` was tested. Which “activation” value did it give?
Answer: Its value is -7.59% (inactive).
